Screening results deposited in PubChem by National Center for Advancing Translational Sciences (NCATS).
NIH3T3 tox – cytotoxic compounds in NIH 3T3 cells; NIH 3T3 viability, CellTiter-Glo ATP luminescence, 48-72 h; 4.3% of 94,000 active; Potency, µM (top dose mostly 96.7 µM), for inactives: top-dose activity change, negative = cytotoxicity, usual class: inhibitors; AID 1345082; also: nearly all actives have a fitted effect of over 55% in size
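ATP-dependent luminescence (CellTiter-Glo) served as the viability signal for NIH 3T3 cells treated with compound for 48 or 72 hr at 37 °C.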
HEK cytotox – HEK 293 cell cytotoxicity; Potency, µM (doses to about 115 µM), for inactives: at the highest dose activity change, negative = cytotoxicity, hits mostly inhibitors; HEK 293 viability, ATP luminescence (CellTiter-Glo), 48-72 h; 6.6% of 94,000 active; also: nearly all actives have a fitted effect of over 60% in size
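qHTS cytotoxicity; HEK 293, 250 cells/well; compound pinned; 48 or 72 hr, 37 degree Celsius, 5% CO2, 95% humidity; CellTiter-Glo, 10 min RT; luminescence (ATP).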
FLuc inh – inhibitors of firefly (Photinus pyralis) luciferase. Potency, µM (highest dose often 115 µM), most hits filed as inhibitors. 2.5% of 76,000 active. AID 1347043. purified P. pyralis luciferase, luminescence, biochemical. P08659; also: nearly all actives have a fitted effect of over 65% in size
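FLuc 10nM, D-luciferin 10uM, ATP 10uM, Mg acetate 10mM, Tris acetate pH 7.5, Tween/BSA; cpd qHTS; enzyme added last; CCD luminescence.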
NPR1 antag – human Npr1 receptor antagonism. Potency, µM (highest dose often 46.3 µM), inactives show at the top dose activity change, negative = inhibition, usual class: inhibitors. P16066. HEK293 hNpr1 GloSensor cGMP, ANP-stimulated luminescence. AID 1347048. 1.6% of 76,000 active; calls by dose curve; also: nearly all actives have a fitted effect of over 60% in size
Target sequence (P16066 whole entry, looked up): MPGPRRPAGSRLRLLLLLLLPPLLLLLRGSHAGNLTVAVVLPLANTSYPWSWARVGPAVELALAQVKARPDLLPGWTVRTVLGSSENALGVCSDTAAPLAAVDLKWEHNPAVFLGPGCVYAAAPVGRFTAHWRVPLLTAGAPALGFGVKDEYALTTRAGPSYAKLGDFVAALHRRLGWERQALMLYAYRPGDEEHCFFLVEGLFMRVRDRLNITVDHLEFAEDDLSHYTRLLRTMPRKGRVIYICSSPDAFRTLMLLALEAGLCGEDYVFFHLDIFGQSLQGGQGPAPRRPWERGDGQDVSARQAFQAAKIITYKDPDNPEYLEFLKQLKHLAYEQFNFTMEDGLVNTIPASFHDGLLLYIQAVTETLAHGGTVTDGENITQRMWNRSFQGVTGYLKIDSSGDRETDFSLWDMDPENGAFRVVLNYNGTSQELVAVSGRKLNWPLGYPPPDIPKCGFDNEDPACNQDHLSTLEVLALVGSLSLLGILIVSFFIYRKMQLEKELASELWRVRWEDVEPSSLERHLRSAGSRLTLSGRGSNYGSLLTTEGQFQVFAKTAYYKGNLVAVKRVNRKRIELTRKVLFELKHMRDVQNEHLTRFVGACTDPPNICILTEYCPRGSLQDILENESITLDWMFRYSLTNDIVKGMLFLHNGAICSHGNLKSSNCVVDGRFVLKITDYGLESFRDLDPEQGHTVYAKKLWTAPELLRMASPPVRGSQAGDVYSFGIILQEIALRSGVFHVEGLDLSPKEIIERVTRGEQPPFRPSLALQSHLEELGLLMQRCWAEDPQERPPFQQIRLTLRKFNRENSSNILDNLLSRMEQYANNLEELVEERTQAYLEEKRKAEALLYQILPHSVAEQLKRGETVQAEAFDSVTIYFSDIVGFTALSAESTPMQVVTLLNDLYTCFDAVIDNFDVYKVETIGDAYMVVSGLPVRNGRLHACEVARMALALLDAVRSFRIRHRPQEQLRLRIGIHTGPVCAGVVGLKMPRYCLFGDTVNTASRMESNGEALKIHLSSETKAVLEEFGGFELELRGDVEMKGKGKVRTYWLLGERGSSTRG
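HEK293 cells stably expressing human Npr1 and cGMP GloSensor pGS-40F, loaded 2 h with 2% GloSensor reagent, given compound 30 min at room temperature. Luminescence read before and 20 min after 0.1 nM hNppA.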
The depositor's hits bear a star; i = inactive; ? = inconclusive; . = no result shown; [ ] = another dose, or the depositor's remark. Most compounds without a hit are left out; they make up all but 11% or so of the library. Unless noted, calls follow the shape of the dose curve; as a rule, active = well fitted curve in the direction sought with a large enough effect; inconclusive = small, poorly fitted or top-dose-only effect, or another doubt; inactive = no such curve, though single readings can be large; an effect the other way counts as inactive or inconclusive. % is scaled to controls: 0 for no effect and ±100 for the full control effect; potency is read from the fitted curve at half-maximal effect.

SMILES | NIH3T3 tox | HEK cytotox | FLuc inh | NPR1 antag
O=C1COCC2(CN1Cc1cccc(OC(F)(F)F)c1)CN(C(=O)c1cccs1)C2 | -10%[138 µM] | ? | i | -1%[70.6 µM]
c1cncc(Nc2cc3c(cn2)CN(Cc2cccs2)CCN3)c1 | ? | ? | ? | 2%[70.6 µM]
C#CCNC(=O)c1cc(-c2ccc(Cl)cc2)nc2c1cnn2C | ? | 89µM* | . | .
O=C1Nc2ccc(-c3cccc(C(F)(F)F)c3)cc2C(=O)N2CCN(C(=O)c3cccc(F)c3)C[C@H]12 | ? | 32µM* | ? | -4%
Cn1ncc2c(C(=O)NCc3ccc(C(F)(F)F)cc3)cc(-c3ccc(F)cc3)nc21 | 22µM* | ? | . | .
O=C(NCCOc1ccccc1)c1nc2c(o1)CCN(Cc1ccsc1)CC2 | ? | ? | i | -11%[70.6 µM]
COc1ccc2nc([C@H]3CCN(Cc4ccccc4)C3)[nH]c2c1 | ? | ? | 22µM* | -2%[70.6 µM]
CN(C)c1ncc2c(n1)C(C)(C(=O)Nc1cccc(F)c1)CCC2 (centres undefined) | ? | ? | i | -14%[70.6 µM]
COc1ccc(NC(=O)c2c(OC)cc(=O)n3c2CCCC3)c(OC)c1 | -12% | -2% | i | -12%
O=C(CCC(F)(F)F)N1CCCC(CCc2c(F)cccc2F)C1 (centres undefined) | ? | -29% | i | 0%
C#CCNC(=O)C1CCN(C(=O)c2ccc(-c3ccccc3OC)cc2)CC1 | -32% | ? | . | .
COc1cccc(Nc2cc3[nH]ccc3c(C(=O)NCc3c(C)cc(C)[nH]c3=O)n2)c1 | 40µM* | 71µM* | ? | 1%[70.6 µM]
CC(=O)N1CCCN(Cc2nnc(C(=O)N3CCC[C@@H]3c3cccc(F)c3)n2-c2cccnc2)CC1 | 22µM* | 35µM* | i | -1%
COCCc1noc(C2CNC2)n1 | 18µM* | 8.9µM* | i | -21%
COc1ccc(-c2[nH]nc3ncc(-c4ccc([S+](C)(=O)[O-])cc4)nc23)c(C)c1 | ? | 56µM* | i | -20%[70.6 µM]
O=C1NCCOCCN(C(=O)Nc2ccc3c(c2)OCCO3)[C@@H]2CCCC[C@H]12 | -2% | -1% | 16µM* | -23%
N#Cc1cccc(-c2c(C(=O)NCc3cccc(C(F)(F)F)c3)nc3sccn23)c1 | ? | 35µM* | . | .
COc1cc(F)ccc1-c1nc(-c2c(C)noc2C)cc2c1cc(C)n2C | ? | ? | i | 4%[70.6 µM]
COc1ccc(CN2Cc3[nH]nc(-c4ccc(N5CCN(C)CC5)cc4)c3CC2=O)cc1 | 79µM* | 45µM* | i | -3%[70.6 µM]
O=C([C@@H]1C[C@H](c2ccc(F)cc2)N(Cc2ccccc2Cl)C1)N1CC(O)C1 | 89µM* | 71µM* | i | -13%[70.6 µM]
Cc1cnc(CNC(=O)c2cc(CN3CCC(Cc4ccccc4)CC3)on2)cn1 | -20% | ? | i | -2%
FC(F)(F)c1ccc2nc([C@H]3CCN(C4CCOCC4)C3)[nH]c2c1 | -16%[174 µM] | ? | i | -2%[70.6 µM]
COc1ccc(C(=O)N2CCC(C(=O)N3CCC(N4CCOC4=O)CC3)CC2)cc1 | 4% | -2% | . | .
CC(C)(C)c1cc(C(=O)N2CCCC2)nn2cccc12 | 28µM* | ? | . | .
COCCNC(=O)[C@H]1C[C@H](Oc2ccccc2)CN1C(=O)CC(C)C | ? | ? | i | -8%
SMILES | NIH3T3 tox | HEK cytotox | FLuc inh | NPR1 antag
C#CCNC(=O)c1cc(-c2ccc([S+](C)(=O)[O-])cc2)nc2c1cnn2C | -15% | ? | . | .
CC(C)C[C@@H]1N[C@H](C(=O)NCc2ccccc2)Cc2c[nH]c3cccc1c23 | 32µM* | 35µM* | i | -18%[70.6 µM]
CC1(c2ccccc2)N(Cc2ccccc2F)C(=O)OC12CCN(Cc1cccnc1)CC2 (centres undefined) | ? | ? | i | -1%
COCCOc1ccc2c(n1)CCN(C(=O)c1ccc(OC)cc1)C2 | -10% | 5% | i | 2%
CC(=O)Nc1cccc(-c2nccc3c(=O)cc(-c4ccncc4)oc23)c1 | ? | i | i | 3%[70.6 µM]
Cc1ccc(N2Cc3c(ncnc3N3CCN(C)CC3)N(C)CC2=O)cc1 | -27% | -5% | i | -2%
O=C1NC(=NC2CCCC2)C2(CCN(Cc3ccsc3)CC2)N1c1cc(F)cc(F)c1 | 0% | -5% | . | .
CC1(C)[C@H](Cc2cc(COc3ccccc3)on2)C[C@@H]1NC(=O)Cc1ccccc1 | 56µM* | 56µM* | i | ?
COc1ccc(C(=O)N2CCC3(CC2)CC(=O)c2ccccc2O3)cc1 | -27% | ? | i | -3%
COc1ccc(N2CC(c3noc(-c4ccc(C(C)(C)C)cc4)n3)CC2=O)cc1OC (centres undefined) | ? | 40µM* | ? | ?
Cc1ccc(C(=O)N2CCN(C(=O)c3nnn4c3COC(c3ccc(Cl)cc3)C4)CC2)cc1F (centres undefined) | -12% | -16% | i | -1%
COc1ccccc1-c1cnc(Nc2cc(F)cc(N3CCOCC3)c2)c2c1CCO2 | ? | ? | i | -4%[70.6 µM]
O=C(NCCN1CCCCC1)c1ccc(-c2ccc(N3CCSCC3)nc2)cc1 | 28µM* | 35µM* | i | -21%
O=C(Cc1c[nH]c2ncc(-c3cccnc3)cc12)Nc1ccc(F)cc1 | 28µM* | ? | i | -15%[70.6 µM]
COc1ccc(CN2CCC3(Cc4ccccc4CNC3=O)C2)c(OC)n1 (centres undefined) | -9% | -31% | . | .
NC(=O)CN1C(=O)CO[C@H]2CN(CCCc3ccccc3)C[C@H]21 | ? | -11%[172 µM] | i | -19%[70.6 µM]
COc1cccc(-c2cc3c(=O)n(CCNC(=O)c4ccc(C(C)(C)C)cc4)ccn3n2)c1 | -23% | ? | i | -30%
COC(=O)C1=C(C)N=C2SC=C(CC(=O)NC3CC3)N2C1c1cccc(F)c1 (centres undefined) | -21% | -20% | i | -1%
O=c1cc(N2CCOCC2)oc2c(-c3ccc(F)cc3)nccc12 | 32µM* | ? | i | 2%[70.6 µM]
CCc1nc(-c2c3n(c(=O)n(CC(=O)c4ccc(Cl)cc4)c2=O)CCCC3)no1 | -18% | -25% | ? | 5%
COc1ccc(CNC(=O)N2CCC(c3noc(-c4ccccc4)n3)C2)cc1 (centres undefined) | ? | 45µM* | i | ?
CN1CCc2c([nH]c3ccccc23)C12CCN(C(=O)c1ccsc1)CC2 | ? | 40µM* | i | -5%
CC(=O)NC1(C)CCN(Cc2ccc(-c3cccc(Cl)c3)cc2)C1 (centres undefined) | ? | 89µM* | i | -22%[70.6 µM]
COc1ccc(-c2nc(C)nc3c2CCN([S+](=O)([O-])c2ccccc2)CC3)cc1 | -29% | -22% | i | 6%
COc1ncc(CN2CCC3(CC2)OC(=O)N(Cc2ccccc2)C3(C)c2ccccc2)cn1 (centres undefined) | -15% | ? | i | -2%
CC1(c2cccnc2)N(Cc2ccccc2)C(=O)OC12CCN(C(=O)COc1ccccc1)CC2 (centres undefined) | 32µM* | -9% | i | 1%
COc1ccc(C(=O)NC2CCN(c3cc(-c4cccs4)[nH]n3)CC2)cc1 | ? | ? | 18µM* | 0%
Cc1ccccc1Nc1cnc2ccc(N3CCOCC3)nn12 | ? | 56µM* | i | ?
O=C(NC1CC1)c1ccccc1OCC1CCCN(CC2=Cc3ccccc3OC2)C1 (centres undefined) | ? | 40µM* | i | ?
CCOc1ccc(CC(=O)N2CCCN(C)c3ccccc32)cc1 | ? | 89µM* | i | -8%
